From the OligoGym collection

Biological target: IL16
Assay: pooled miR-30 sensor sort-seq; sequence = guide strand
Settings: shRNA
Note: reference of the scale not given here.

Sequence	sensor-assay potency score (higher = more potent)
TAGATCAGGAACACTGCTGGGC	0.521
TTTCTAGATCTGCTCCTCCTGC	-0.608
TTTAGGAACAACCTTTTGCTGG	-0.755

Biological target: IL18RAP
Assay: as above
Settings: shRNA

Sequence	sensor-assay potency score (higher = more potent)
TTTCTGTTCTACTGAGTCCTTT	-0.456
TCATCTTGACACAACAGGCTAC	0.09
TTGTAGTTCAAAGATACTGGGT	-0.0545
TTAACTTCTAAAATCATCTTGA	1
TATTTTCTGATTCTGCTCGGAC	-0.239
TTGTTTTCTAAAACATCAGGAA	-0.521
TCTCACTTGAACAACAGCTCTG	0.299
TTTGAATTTCCTATCAGCCTGA	0.608
ATAAACTTCATCCACTACGATT	-1.45
TTGGACATCAGATAGGTCGTTA	0.111
TTTCAGTGTTTGATCATCCAAG	-0.42
TTCTGTTCTACTGAGTCCTTTC	-0.716

Biological target: IL32
Assay: as above
Settings: shRNA

Sequence	sensor-assay potency score (higher = more potent)
TAGAGGAGTGAGCTCTGGGTGC	-1.21
TAAAATCTTTCTATGGCCTGGT	0.537
TTGCGGGATCCTCAACATCCGG	-1.68
TGCGGGATCCTCAACATCCGGG	-0.63
TTTTATCATAAAATCTTTCTAT	-0.484
TAGGACTTGTCACAAAAGCTCT	-1.15
TTTATCATAAAATCTTTCTATG	-1.15
TAGGACTGGAAAGAGGACATGA	0.275
TTTTTCAAGTAGAGGAGTGAGC	-0.743
TTTGAAGTCGTCCTCCAGCTCT	-0.749
ATAAAATCTTTCTATGGCCTGG	-0.133
TGAAGTCGTCCTCCAGCTCTGC	-1.04

Biological target: IL5
Assay: as above
Settings: shRNA

Sequence	sensor-assay potency score (higher = more potent)
TTCTTTATTAAGGACAAGTTTT	-1.48
TTGCACAGTTTGACTCTCCAGT	-0.479
TTGAATAGTCTTTCCACAGTAC	0.569
TTTTGAATAGTCTTTCCACAGT	-0.99
TTCTTCAGTGCACAGTTGGTGA	-1.09
TACAGGAACAGGAATCCTCAGA	-0.449
TTACTCTCCGTCTTTCTTCTCC	0.308
TTTGACTCTCCAGTGTGCCTAT	-0.108
TACACCAAGAAACTCTTGCAGG	-0.92
TATTTCTTTATTAAGGACAAGT	-0.457
TTTTATGTACAGGAACAGGAAT	-1.18
TCTTTCACCAATGCACTTGTGG	-0.0823
